PubChem BioAssay AID741 (SRMLSC, 2007)
Records with an inconclusive call do not appear. Calls of active or inactive are those of the source. Cut-off read from the data, not from the text of the source: active = toxicity enhancement factor above about 0.054; inconclusive = between about 0.00067 and that limit; inactive = weaker than that.

Experiment: MRP-overexpressing cell chemosensitization – dose response (AID 741)
Conditions: MRP-overexpressing cells, viability with/without cytotoxic drug; slope difference: measured here: slope difference tox minus reversal, stronger effect = higher value; toxicity enhancement factor: stronger effect = higher value; viability: measured here: viability series, compound alone, at 10 µM, stronger effect = lower value

SMILES	slope difference	toxicity enhancement factor	viability [%]
O=C1CCCC2C3CCCN4CCCC(CN12)C34 (stereo unspecified)	-0.494	-0.0048 (inactive)	94.7
O[C@H]1[C@H](O)[C@@H](O)CN2CC[C@H](O)[C@H]12	-0.39	-0.0036 (inactive)	98.5
